PubChem BioAssay (Tox21)
Results filed as inconclusive are left out. Where a structure was tested more than once in an assay, its records may differ in their call. Active and inactive are the calls of the source. Unless noted, calls come from the whole dose curve; as a rule, active = well fitted curve in the direction sought with a large enough effect in the repeat runs; inconclusive = weak or mixed curves; inactive = no such curve, though single readings can be large; an effect the other way counts as inactive or inconclusive.

Key:
[1] = qHTS assay to identify small molecule antagonists of the estrogen related receptor (ERR) signaling pathway from Tox21 library - cell viability counter screen (AID 1224834); note: nearly all actives have a fitted effect of over 30% in size; note: potency is the fitted concentration of half-maximal effect
Method in brief: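 After 17.5 h of compound exposure at 37 C, ERR cells are incubated with CellTiter-Fluor for 30 min and fluorescence intensity serves as the viability measure.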

[2] = target: Luciferin 4-monooxygenase (Photinus pyralis) (UniProt P08659); experiment: qHTS assay to identify small molecule inhibitors of firefly luciferase (AID 1224835); note: nearly all actives have a fitted effect of over 25% in size; note: potency is the fitted concentration of half-maximal effect; for activity change, negative = inhibition: series mostly up to about 120 µM
Sequence of Luciferin 4-monooxygenase (Photinus pyralis) (P08659 whole entry, looked up): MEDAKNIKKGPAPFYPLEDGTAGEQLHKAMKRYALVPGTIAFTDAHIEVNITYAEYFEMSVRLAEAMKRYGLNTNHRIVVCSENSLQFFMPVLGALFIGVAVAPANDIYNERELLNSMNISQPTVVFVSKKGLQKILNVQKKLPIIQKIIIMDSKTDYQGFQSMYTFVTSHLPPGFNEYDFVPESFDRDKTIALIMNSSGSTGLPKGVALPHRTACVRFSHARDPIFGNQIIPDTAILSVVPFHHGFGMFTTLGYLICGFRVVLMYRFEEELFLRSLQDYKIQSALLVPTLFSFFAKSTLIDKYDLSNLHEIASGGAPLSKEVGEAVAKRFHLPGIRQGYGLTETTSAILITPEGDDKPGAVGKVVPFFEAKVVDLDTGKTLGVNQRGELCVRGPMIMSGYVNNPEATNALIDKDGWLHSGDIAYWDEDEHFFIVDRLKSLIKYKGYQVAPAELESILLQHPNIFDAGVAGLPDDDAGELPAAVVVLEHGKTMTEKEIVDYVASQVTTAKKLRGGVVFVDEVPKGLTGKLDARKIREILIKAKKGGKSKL
Method in brief: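 Biochemical qHTS: compounds run as interplate titrations against purified firefly enzyme, with D-luciferin and ATP each at its KM concentration. Light output recorded by CCD imaging.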

[3] = qHTS assay to identify small molecule agonists of the constitutive androstane receptor (CAR) signaling pathway - cell viability counter screen (AID 1224836); note: series mostly up to about 92 µM; nearly all actives have a fitted effect of over 45% in size
Method in brief: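 Cells were seeded and incubated 4 hrs. Compounds were added across 15 concentrations together with PK11195 at 0.75 uM final. Plates were incubated 23 hrs at 37 C. CellTiter-Fluor was added and fluorescence measured.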

[4] = qHTS assay to identify small molecule antagonists of the constitutive androstane receptor (CAR) signaling pathway - cell viability counter screen (AID 1224837); note: nearly all actives have a fitted effect of over 45% in size; note: potency is the fitted concentration of half-maximal effect; for activity change, negative = cytotoxicity: series mostly up to about 92 µM
Method in brief: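 Counter screen run in HepG2-CYP2B6-hCAR cells: 4 hr settle, compound titration (15 concentrations) with 50 nM CITCO, 23 hr at 37 C/5% CO2, CellTiter-Fluor fluorescence.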

[5] = qHTS assay to identify small molecule antagonists of the estrogen related receptor signaling pathway with the pleiotropic PPARgamma coactivator (PGC) from Tox21 10K library - cell viability counter screen (AID 1224840; active = well fitted cell-killing curve with a large enough effect in the repeat runs, not every such curve was filed as active; note: nearly all actives have a fitted effect of over 40% in size; note: potency is the fitted concentration of half-maximal effect)
Method in brief: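 Following seeding of 2,000 PGC/ERR cells/well and 6 hours' incubation, test compounds were delivered in DMSO. The plates then sat 17.5 hours at 37 C before a fluorogenic live-cell protease reagent (CellTiter-Fluor) was read after 30 min.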

[6] = qHTS assay to identify small molecule antagonists of the estrogen related receptor signaling pathway with the pleiotropic PPARgamma coactivator (PGC) from Tox21 10K library (AID 1224841; call rule not given here; note: actives are mostly falling curves and most rising ones were filed inactive; nearly all actives have a fitted effect of over 50% in size; note: potency is the fitted concentration of half-maximal effect)
Method in brief: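 qHTS antagonist format: PGC/ERR cells, 2k/well, compound in DMSO by pin transfer after 6 h attachment, 18 h treatment at 37 C, One-Glo luminescence read at 30 min.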

[7] = qHTS assay to identify small molecule agonists of the estrogen related receptor signaling pathway with the pleiotropic PPARgamma coactivator (PGC) from Tox21 10K library (AID 1224842); note: nearly all actives have a fitted effect of over 15% in size; note: potency is the fitted concentration of half-maximal effect
Method in brief: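 PGC/ERR reporter cell line, 2,000 cells per well, incubated 6 h at 37 C before 23 nL compound in DMSO was added. After 18 h at 37 C, One-Glo luminescence read following 30 min at room temperature.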

[8] = target: Nuclear receptor subfamily 1 group I member 3 (Homo sapiens) (UniProt Q14994); experiment: qHTS assay to identify small molecule agonists of the constitutive androstane receptor (CAR) signaling pathway (AID 1224839); note: nearly all actives have a fitted effect of over 15% in size; note: potency is the fitted concentration of half-maximal effect;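 for activation: HepG2 cells stably carrying human CAR and a CYP2B6 luciferase reporter; series mostly up to about 92 µM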
Sequence of Nuclear receptor subfamily 1 group I member 3 (Homo sapiens) (Q14994 whole entry, looked up): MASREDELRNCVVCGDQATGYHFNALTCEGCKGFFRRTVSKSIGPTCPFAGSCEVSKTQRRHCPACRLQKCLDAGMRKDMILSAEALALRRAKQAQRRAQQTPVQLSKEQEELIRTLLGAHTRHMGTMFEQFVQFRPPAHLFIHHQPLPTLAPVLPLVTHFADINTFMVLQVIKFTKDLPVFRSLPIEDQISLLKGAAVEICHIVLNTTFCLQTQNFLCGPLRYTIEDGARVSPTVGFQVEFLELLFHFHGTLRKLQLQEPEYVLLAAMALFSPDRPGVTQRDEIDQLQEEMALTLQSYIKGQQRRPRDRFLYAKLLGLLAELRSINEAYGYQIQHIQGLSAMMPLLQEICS
Method in brief: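 Cells were plated and incubated 4 hrs, then dosed with compounds at 15 concentrations. PK11195 was added to 0.75 uM final. After 24 hrs at 37 C, luciferase luminescence was measured.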

[9] = target: Thyrotropin receptor (Homo sapiens) (UniProt P16473); experiment: qHTS assay to identify small molecule agonists of the thyroid stimulating hormone receptor (TSHR) signaling pathway (AID 1224843; calls by dose curve; note: nearly all actives have a fitted effect of over 45% in size; note: potency is the fitted concentration of half-maximal effect)
Sequence of Thyrotropin receptor (Homo sapiens) (P16473 whole entry, looked up): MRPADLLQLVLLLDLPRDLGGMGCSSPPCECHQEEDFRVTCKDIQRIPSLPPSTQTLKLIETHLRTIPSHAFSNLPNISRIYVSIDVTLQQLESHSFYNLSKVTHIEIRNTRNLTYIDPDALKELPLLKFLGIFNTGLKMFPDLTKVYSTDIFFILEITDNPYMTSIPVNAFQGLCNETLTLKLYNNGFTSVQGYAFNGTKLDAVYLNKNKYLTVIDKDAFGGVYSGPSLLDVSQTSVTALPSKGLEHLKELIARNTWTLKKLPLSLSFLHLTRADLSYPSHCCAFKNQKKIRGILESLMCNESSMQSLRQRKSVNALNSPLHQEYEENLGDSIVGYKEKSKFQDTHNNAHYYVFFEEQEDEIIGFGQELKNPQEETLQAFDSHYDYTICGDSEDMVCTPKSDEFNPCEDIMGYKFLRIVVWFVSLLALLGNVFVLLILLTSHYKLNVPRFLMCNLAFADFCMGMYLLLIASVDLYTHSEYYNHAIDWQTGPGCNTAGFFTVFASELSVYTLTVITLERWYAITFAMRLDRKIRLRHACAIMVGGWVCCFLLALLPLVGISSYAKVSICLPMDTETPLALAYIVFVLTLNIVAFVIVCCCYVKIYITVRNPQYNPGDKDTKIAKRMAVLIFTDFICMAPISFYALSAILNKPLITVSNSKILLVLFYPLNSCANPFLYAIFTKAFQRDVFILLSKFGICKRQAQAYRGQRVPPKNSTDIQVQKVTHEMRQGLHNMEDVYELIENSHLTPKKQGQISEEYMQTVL
Method in brief: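 TSHR-HEK293 cells in agonist mode, 30 min room-temperature step, then cAMP measured by competitive HTRF (cAMP-d2 with anti-cAMP cryptate) after 1 h at room temperature. Tested at 15 concentrations in triplicate.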

[10] = target: Nuclear receptor subfamily 1 group I member 3 (Homo sapiens) (UniProt Q14994); experiment: qHTS assay to identify small molecule antagonists of the constitutive androstane receptor (CAR) signaling pathway (AID 1224838);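 note: HepG2 cells stably expressing hCAR with CYP2B6 luciferase reporter stimulated by CITCO; nearly all actives have a fitted effect of over 40% in size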
Method in brief: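 Cell line: HepG2 double-stable for hCAR and CYP2B6-2.2kb reporter. Agonist: CITCO, 50 nM final. Compounds: 15 concentrations, 24 h, 37 C. Detection: ONE-Glo luminescence.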
% is set by controls: 0 for no effect and ±100 for the full control effect.

O=Cc1ccc(Cl)cc1Cl
inactive: Potency [1] | Potency [2] | Potency [3] | Potency [4] | Potency [5] | Potency [6] | Potency [7]

C=CC(C)=O
inactive: Potency [1] | Potency [2] | Potency [3] | Potency [4] | Potency [5] | Potency [7]

CCCC(=O)Cl
inactive: Potency [1] | Potency [2] | Potency [3] | Potency [4] | Potency [5]

COCC(C)N(C(=O)CCl)c1c(C)csc1C (stereo unspecified)
inactive: Potency [1] | Potency [2] | Potency [3] | Potency [4] | Potency [5] | Potency [7]
active: Potency [6] 21.7 µM

C=CC(=O)NCNC(=O)C=C
inactive: Potency [1] | Potency [2] | Potency [3] | Potency [4] | Potency [8] | Potency [5] | Potency [6] | Potency [9]

CN1[C@@H]2CC[C@H]1CC(OC(=O)c1cc(Cl)cc(Cl)c1)C2 (stereo partly specified)
inactive: Potency [1] | Potency [2] | Potency [3] | Potency [4] | Potency [5]

O=C(NC(=O)c1c(F)cccc1F)Nc1ccc(OC(F)(F)C(F)OC(F)(F)F)c(Cl)c1 (stereo unspecified)
inactive: Potency [1] | Potency [2] | Potency [3] | Potency [4] | Potency [5] | Potency [7] | Potency [9]

CC1Sc2c(C(=O)O)c(=O)c3cc(F)c(N4CCNCC4)cc3n21 (stereo unspecified)
inactive: Potency [1] | Potency [2] | Potency [3] | Potency [4] | Potency [8] | Potency [5] | Potency [6] | Potency [7]

O=S(=O)(O)C(F)(F)C(F)(F)C(F)(F)C(F)(F)F
inactive: Potency [1] | Potency [2] | Potency [3] | Potency [4] | Potency [5] | Potency [7]
active: Potency [8] 32.5 µM

O=NN1CCCCCC1
inactive: Potency [1] | Potency [2] | Potency [3] | Potency [4] | Potency [5] | Potency [9]

Nc1nc(=S)[nH][nH]1
inactive: Potency [1] | Potency [2] | Potency [3] | Potency [4] | Potency [5] | Potency [7] | Potency [9]

CCCCCCC#N
inactive: Potency [1] | Potency [2] | Potency [3] | Potency [4] | Potency [5] | Potency [9]

ClCc1cccc(Cl)c1
inactive: Potency [1] | Potency [2] | Potency [3] | Potency [4] | Potency [5] | Potency [7]

NC(=O)CI
active: Potency [2] 80.4 µM
inactive: Potency [1] | Potency [3] | Potency [4] | Potency [8] | Potency [7] | Potency [9]

CC(=O)NC1CCSC1=O (stereo unspecified)
inactive: Potency [1] | Potency [2] | Potency [3] | Potency [4] | Potency [5] | Potency [6] | Potency [7] | Potency [9]

CC(C)O.CC(C)O.OCCN(CCO)CCO.OCCN(CCO)CCO.[Ti]
inactive: Potency [1] | Potency [2] | Potency [3] | Potency [4] | Potency [10] | Potency [9]

CCOC(=O)C(Cl)C(C)=O (stereo unspecified)
inactive: Potency [1] | Potency [2] | Potency [3] | Potency [4] | Potency [5]

NCC(CC(=O)O)c1ccc(Cl)cc1 (stereo unspecified)
inactive: viability change, negative = cytotoxic [1] 4.17% [at 0.349 µM] | activity change, negative = inhibition [2] 0.511% [at 0.435 µM] | viability change, negative = cytotoxic [3] 7.94% [at 0.349 µM] | activity change, negative = cytotoxicity [4] 8.53% [at 0.349 µM] | viability change, negative = cytotoxic [5] 7.5% [at 0.349 µM] | activation [7] -1% [at 0.349 µM]

Brc1ccc(Oc2ccccc2)cc1
inactive: Potency [1] | Potency [2] | Potency [3] | Potency [4] | Potency [5]
885 nM (active) and inactive: Potency [7]
active: Potency [9] 1.25 µM

COc1cc(Cl)c(OC)cc1Cl
inactive: Potency [1] | Potency [2] | Potency [3] | Potency [4] | Potency [5] | Potency [6] | Potency [7]

CCCCNP(N)(N)=S
inactive: Potency [1] | Potency [2] | Potency [3] | Potency [4] | Potency [5]

CO/N=C(/C(=O)OC)c1ccccc1COc1ccccc1C
active: Potency [8] 7.7 µM
inactive: Potency [1] | Potency [2] | Potency [4] | Potency [10] | Potency [5] | Potency [7] | Potency [9]

OCCCBr
inactive: Potency [1] | Potency [3] | Potency [4] | Potency [10] | Potency [8] | Potency [5] | Potency [7]

S=C=NCc1ccccc1
inactive: Potency [1] | Potency [2] | Potency [3] | Potency [8] | Potency [5] | Potency [6] | Potency [7]

CCCCC(O)(Cn1cncn1)c1ccc(Cl)cc1Cl (stereo unspecified)
active: Potency [1] 54.4 µM | Potency [4] 61.1 µM | Potency [5] 54.4 µM | Potency [6] 48.5 µM
inactive: Potency [2] | Potency [10] | Potency [7]

BrCCCCBr
inactive: Potency [1] | Potency [2] | Potency [3] | Potency [4] | Potency [9]

C=CC(=O)OC
inactive: Potency [1] | Potency [3] | Potency [4] | Potency [10] | Potency [8] | Potency [5]
